From PubChem BioAssay
Epigenetic mod = epigenetic modulators derepressing GFP locus in mouse cells; mouse C127i GFP locus derepression, cytometry, 30 h; AID 597; 0.09% of 68,000 active; Potency, µM (titrated, usually from 46.1 µM), without a hit: at the top dose GFP derepression (activation); note: % of control where 0% means no effect
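Murine C127i mammary cells carrying a silenced, stably integrated CMV-driven GFP reporter were treated with compound for 30 hours at 37 C. After PBS washes, GFP-positive cells were counted by laser-scanning microplate cytometry.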
USP2a inh = inhibitors of human ubiquitin-specific protease USP2a | USP2a enzymatic assay, qHTS inhibition | Potency, µM (top dose mostly 38.3 µM), for inactives: top-dose activity change, negative = inhibition, most hits filed as inhibitors | 0.1% of 60,000 active | AID 927; note: potency is the fitted concentration of half-maximal effect; nearly all actives have a fitted effect of over 60% in size
Target sequence (O75604 whole entry, looked up): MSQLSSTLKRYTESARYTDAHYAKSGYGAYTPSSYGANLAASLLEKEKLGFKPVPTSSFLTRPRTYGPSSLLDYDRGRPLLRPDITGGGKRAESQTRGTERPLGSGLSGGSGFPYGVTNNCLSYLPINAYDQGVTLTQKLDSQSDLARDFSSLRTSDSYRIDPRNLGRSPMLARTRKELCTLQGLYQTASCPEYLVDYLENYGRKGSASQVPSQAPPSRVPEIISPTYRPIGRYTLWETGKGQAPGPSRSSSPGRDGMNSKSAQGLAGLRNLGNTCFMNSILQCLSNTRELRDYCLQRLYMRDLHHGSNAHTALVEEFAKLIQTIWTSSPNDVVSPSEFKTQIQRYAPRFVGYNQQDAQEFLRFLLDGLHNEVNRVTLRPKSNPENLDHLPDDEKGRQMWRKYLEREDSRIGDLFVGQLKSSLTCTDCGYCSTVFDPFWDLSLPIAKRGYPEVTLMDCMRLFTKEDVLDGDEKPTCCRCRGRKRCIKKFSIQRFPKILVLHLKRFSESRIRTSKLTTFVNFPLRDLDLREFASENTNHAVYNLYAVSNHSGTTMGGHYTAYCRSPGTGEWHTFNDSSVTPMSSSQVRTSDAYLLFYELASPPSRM
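Coupled readout: USP2-cleaved Ub-PLA2 (20nM final) turns over NBD C6-HPC (20uM final), Ex 460nm/Em 535nm after 2.5 h, time-zero read flagging artifacts. Enzyme (20nM final, pH 8.0 Tris) given 30 min RT with compound first; NEM defines full inhibition.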
HBB splice mod = modulators of hemoglobin beta chain splicing. AID 925. HBB splicing reporter cell assay, activation; EGFP reporter with mutant IVS2-654 intron; response scale: normalised to 500 nM splice-correcting PNA. 0.06% of 65,000 active. Potency, µM (highest dose often 46.1 µM), for the others: top-dose activation, actives largely listed as activators; note: potency is the fitted concentration of half-maximal effect; 0% is about no effect
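Compounds were applied for 2 days to HeLa EGFP-654 cells, 500/well in Optimem with 2% FCS. The reporter's EGFP is disrupted by mis-splicing of beta-globin intron IVS2-654. Readout: summed well GFP fluorescence from 488 nm laser scanning; reference was 500 nM antisense […] 654 PNA.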
GBA mod = modulators of human glucocerebrosidase. Potency, µM. 1.1% of 48,000 active. P04062. purified enzyme, resorufin glucoside fluorescence (screen aimed at inhibitors), 20 min; in the data active = potency below about 15 µM; inconclusive = mostly about 16 µM to 33 µM;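 note: potency is the fitted concentration of half-maximal effect; the screen sought inhibitors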
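Wild-type enzyme at 0.2 nM final in 50mM citric acid/KH2PO4, 10mM sodium taurocholate, 0.01% tween-20, pH 5.9, with resorufin beta-D-glucopyranoside at 30 uM final. Compounds titrated, 20 min at RT, red fluorescence read; AC50 from titration.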
UbGFP stabilizer = inhibits proteasome, raising ubiquitin-GFP reporter fluorescence; Ubiquitin-GFP reporter cells, proteasome inhibition, GFP fluorescence; response scale: untreated = 0%, 10 µM MG-132 = 100%; 67,000 tested, under 10 active; Potency, µM (titrated, usually from 45.9 µM), for inactives: at the highest dose activation (GFP accumulation), usual class: activators; AID 526; active = well fitted activation curve with a large enough effect, not every such curve was filed as active; inconclusive = small, poorly fitted or top-dose-only effect, or another doubt; inactive = no such curve, though single readings can be large or run the other way; note: potency is the fitted concentration of half-maximal effect
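U2OS Ub(G76V)-GFP reporter; O/N plating, 0.5% FBS; cpd 46 uM–2.9 nM, 4 h, 37 °C; GFP+ cell count, 488/515 nm; norm. to basal vs 10 uM MG-132; CRC fit.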
* hit, by the source's call; i = inactive; ? = inconclusive; . = no result shown; ! = repeats disagree; [ ] = another dose, or the depositor's remark. Many of the other results were omitted from the sample, so hits are more common in it than they were. Unless noted, calls come from the whole dose curve; as a rule, active = well fitted curve in the direction sought with a large enough effect; inconclusive = small, poorly fitted or top-dose-only effect, or another doubt; inactive = no such curve, though single readings can be large; an effect the other way counts as inactive or inconclusive.

SMILES	Epigenetic mod	USP2a inh	HBB splice mod	GBA mod	UbGFP stabilizer
C[C@@H](C(=O)Nc1ccc2ccccc2c1)[C@@H]1C[C@@]1(C)[C@@H](NS(=O)(=O)c1ccc(-c2ccccc2)cc1)c1ccccc1	.	.	-0.1%	.	.
COc1ccc(N2CCCn3c2nc2c3c(=O)n(CCc3ccccc3)c(=O)n2C)cc1	0.5%	9.2%	2.3%[1.84 µM]	12*	22.9%
Cc1ccc(N(CC(=O)NC2CCCCCC2)S(=O)(=O)c2c(C)nn(C)c2C)cc1	-2.9%	43.9%	-2.0%	14.6*	4.6%
NCC1O[C@@H](OC2C(N)C[C@H](N)[C@@H](O[C@H]3OC(CO)C(O)C(N)C3O)C2O)C(N)C(O)C1O (some centres not stated)	.	2.5%	.	.	.
CN1CCN(c2ccnc(-c3ccccc3C(F)(F)F)n2)CC1	-2.9%[9.22 µM]	-9.6%	-1.5%	.	3.3%
CCCn1cnc2c(c1=O)c1nc3ccccc3nc1n2CCC1=CCCCC1	0.0%	-8.0%	2.8%[57.5 µM]	>76.9	-4.1%
COc1cc(-c2nnc3sc(C4CCCCC4)nn23)cc(OC)c1OC	0.0%	8.5%	-6.0%[0.369 µM]	7*	1.7%
c1ccc(/N=C2\N=C(Nc3ccccn3)c3ccccc32)nc1	12.6µM*	3.2%	-0.4%[57.5 µM]	>76.9	-2.0%
O=C(Oc1cccc2cccnc12)c1ccc(Br)o1	5.01µM*	?	.	>76.9	-2.5%
COc1ccc(N(CC(=O)NC2CCCCCC2)S(=O)(=O)c2c(C)nn(C)c2C)cc1	-1.0%	19.1%	0.5%	>76.9	-2.9%
COc1ccc(N=c2oc3c(OC)cccc3cc2C(=O)NCc2ccco2)c(OC)c1	10.6%	98.3%	.	2.1*	0.0%
COCCn1c(=O)c(CCc2ccccc2)nc2cnc(N3CCOCC3)nc21	-0.4%[9.22 µM]	21.3%	1.6%	.	1.7%
C[N+]1(C)CC[C@@H](OC(=O)[C@@](O)(c2ccccc2)C2CCCC2)C1	-1.2%[20.6 µM]	-8.3%[17.1 µM]	0.2%[20.6 µM]	.	-2.5%[20.5 µM]
COC(=O)c1sccc1NC(=O)c1c(C)noc1C	1.6%	33.6%	-0.9%	12.1*	-0.9%
Cn1c(=O)n(CCc2ccccc2)c(=O)c2c1nc1n2CCCN1CCc1ccccc1	0.5%	-1.0%	2.6%[0.369 µM]	8.99*	.
CCOC(=O)N/N=C1/C[C@@H](O)[C@@H](O)[C@@H]2[C@@H]3C(=O)N(Cc4ccc5c(c4)OCO5)C(=O)[C@H]3CC[C@@H]12	.	.	3.5%[9.22 µM]	.	.
C=CCn1c(-c2c[nH]c3ccccc23)n[nH]c1=S	-2.0%	9.0%	-1.9%[1.84 µM]	>76.9	2.9%
Cn1c(=O)n(Cc2ccccc2F)c(=O)c2c1nc1n2CCCN1CCc1ccccc1	-2.1%	7.9%	3.0%[0.369 µM]	13.5*	.
Oc1[nH]c2ccccc2c1C1=NCCCC1	-2.0%	-0.3%	3.1%[1.84 µM]	>76.9	4.3%
CCC(=O)N1CCN(c2ccc(NC(=O)c3cc4ccccc4o3)cc2Cl)CC1	1.7%	41.7%	-1.5%	3.23*	-0.6%
Cc1cccc2cc(C#N)c(SCC(=O)N3CC(=O)Nc4ccccc43)nc12	15.8µM*	37.6%	?	.	15.5%
CCCCCCCCCC(=O)N[C@@H](CN1CCOCC1)[C@@H](O)c1ccccc1	-1.1%	29.4%	0.0%	.	4.9%
COc1ccc(CNc2nc3c(c(=O)n(Cc4ccc(F)cc4)c(=O)n3C)n2C)cc1	-2.2%	31.1%	-1.9%[57.5 µM]	>76.9	-3.5%
CCOC(=O)c1cnc(-n2nc(C)cc2C)nc1Nc1ccc(N(C)C)cc1	14.4%	16.5%	5.9%	>76.9	-9.9%
Cn1c(=O)n(CCc2ccccc2)c(=O)c2c1nc1n2CCCN1Cc1ccccc1	2.2%	12.1%	8.7%[0.369 µM]	i	0.0%
SMILES	Epigenetic mod	USP2a inh	HBB splice mod	GBA mod	UbGFP stabilizer
CCOC(=O)c1cnc(-n2cc(C)cn2)nc1Nc1ccccc1OC	-2.6%	32.5%	0.7%	12.3*	-4.8%
CCO[C@H](c1cc(OC)cc([N+](=O)[O-])c1OC)[C@H](C)/C=C\CC(=O)OC	.	.	1.4%[9.22 µM]	.	.
CCCC(=O)N1CCN(c2ccc(NC(=O)c3cc4ccccc4o3)cc2Cl)CC1	0.5%	40.4%	-1.8%	4.22*	0.7%
Cc1noc(C)c1-c1nccc(Nc2ccc(F)cc2)n1	5.0%[9.22 µM]	1.4%	-0.5%	.	-8.1%
COc1ccc(CCN2CCC(Nc3nc4ccccc4n3Cc3ccc(F)cc3)CC2)cc1	10µM*!	43.2%	0.4%[20.6 µM]	.	2.1%[20.5 µM]
CCN1C(=O)[C@H]2[C@H]3[C@H](O)[C@H](O)C/C(=N/OC[C@@H]4O[C@H](c5ccccc5)C=C[C@@H]4Oc4ccc(OC)cc4)[C@@H]3CC[C@@H]2C1=O	.	.	-0.4%[9.22 µM]	.	.
O=Nc1c(-c2c(O)[nH]c3cc(Br)ccc23)[nH]c2ccccc12	.	12.6µM*	.	.	.
CCn1c(-c2c[nH]c3ccccc23)n[nH]c1=S	-2.7%	3.7%	-0.5%	10.8*	5.0%
COc1cccc(NS(=O)(=O)c2ccc(Br)s2)c1	-1.2%	10.6%	0.9%	14.3*	-19.7%
CCCn1cnc2c(c1=O)c1nc3ccccc3nc1n2CCc1ccccc1	-1.6%	6.2%	8.8%[0.369 µM]	7.01*	-2.6%
COc1cccc(NC(=O)N(CCCN2CCOCC2)C(C)c2cc3cccc(OC)c3o2)c1 (configuration not stated)	2.9%	39.5%	-1.3%	9.63*	1.6%
COc1ccccc1NS(=O)(=O)c1ccc(Br)s1	0.0%	6.7%	-3.0%	>76.9	23.8%
COc1cc2c(cc1O)CCC1C2CC[C@@]2(C)C1CC[C@@H]2O (some centres not stated)	-1.4%	.	.	.	0.0%
